In PubChem BioAssay AID1259422 (The Scripps Research Institute Molecular Screening Center, 2018):
Out of some 640,000 compounds screened, about 9,300 (1.5%) were called active. The sample as a whole holds a higher share of actives than the screen did. Unmarked numbers belong to inactive results. No stated cut-off is given here; in the data, active means inhibition above about 32%; inactive means the rest.

assay: TEAD-YAP interaction inhibition, primary screen, TEAD-YAP interaction inhibitor project, luminescence, HEK-TIYL cells (AID 1259422); details: TEAD-Gal4/YAP UAS-luciferase luminescence, at 9.12 µM, active compounds read high;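 further: 0% = median of test compound wells and 100% = reference inhibitor wells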

Compound | inhibition
CCOC(=O)c1ccccc1NS(=O)(=O)c1ccc(OC)cc1 | 46.5% (active)
CC(C)C(=O)NCC1CCC2(CCN(Cc3ccc4ccccc4c3)CC2)O1 (configuration not stated) | 9.09%
COC(=O)c1ccccc1NC(=O)C(=O)Nc1ccccc1C(=O)OC | -3.84%
Cc1[nH]n(-c2ccc([N+](=O)[O-])cc2)c(=O)c1C=NCCN1CCN(C(=O)/C=C/c2ccccc2)CC1 | 13.1%
N#Cc1c(NC(=O)/C=C/c2cccc([N+](=O)[O-])c2)sc2c1CCCC2 | -1.55%
O=C(N/N=C/c1ccco1)c1cccc(F)c1 | -63.8%
COC(=O)CSc1nnc(-c2cccc(OC)c2)n1C | 8.2%
CC(C)n1c(Nc2cnccn2)nc2c(NCCc3ccc(O)cc3)ncnc21 | 14.1%
COCCNc1c(-c2ccc(Cl)cc2)c(=O)c1=O | -4.73%
COc1cc(C(=O)Nc2ncc(Cc3ccccc3Cl)s2)cc(OC)c1OC | 57.5% (active)
CCN(c1cccc(C)c1)S(=O)(=O)c1cc(C(=O)Nc2ccc(Oc3ccccc3)cc2)ccc1F | 35.4% (active)
COc1ccc2oc(=O)c(S(=O)(=O)c3ccc(C)cc3)cc2c1 | 7.59%
CC1CN(c2nc3c(c(=O)[nH]2)CCN(c2cnccn2)C3)CC(C)O1 (configuration not stated) | 9.31%
COc1cccc(-c2cnnc(N(C)CCC3CCOCC3)n2)c1 | -25.5%
Cn1ncc([N+](=O)[O-])c1C(=O)Nc1ccc2nc(NC(=O)C3CCCCC3)sc2c1 | 66.2% (active)
CC(=O)N1c2ccc(NC(=O)c3ccccc3)cc2C(C)(c2ccc(C)cc2)CC1(C)C (configuration not stated) | 13.9%
COc1ccc(/C=C2/N=C(c3cccc4ccccc34)OC2=O)c(OC)c1OC | -1.88%
CC(C)n1cnc2c(NCCc3ccc(O)cc3)nc(Nc3cccc(N(C)C)c3)nc21 | -1.31%
COc1ccccc1CN1CCC2(CCC(CNC(=O)C(C)C)O2)CC1 (configuration not stated) | -13.5%
O=C(NCc1ccc2c(c1)OCO2)c1cccnc1SCc1cccc(Br)c1 | 10.6%
O=C(O)c1ccc(-n2cccc2)cc1O | 32.4% (active)
c1c2c(cc3sc(N4CCCCC4)nc13)OCCO2 | 80.9% (active)

Compound | inhibition
CCCCSc1nnc2c(n1)OC(c1cccc(Cl)c1)Nc1ccccc1-2 (configuration not stated) | -39.8%
COc1ccc(CC(=O)Nc2nnc(SCC(=O)Nc3nnc(C)s3)s2)cc1 | 12.5%
Nc1c(C(=O)OCC(=O)NCc2ccc3c(c2)OCO3)[nH]c(=O)[nH]c1=O | -6.24%
COc1ccc(NC(=O)c2sc3nc(-c4cccc([N+](=O)[O-])c4)cn3c2C)cc1 | 4.9%
Cc1ccc(Nc2ncccc2C(=O)N2CCCC2)c(C)c1 | -3.43%
COc1ccc(Nc2ccccc2)cc1 | -22.2%
CCOC(=O)N1CCN(c2cc(NCCO)c3c4c(onc24)-c2ccccc2C3=O)CC1 | 17.6%
Cc1ccc2nc(NCc3ccccc3)nc(-c3ccccc3)c2c1 | -0.32%
CCCCCCCCCc1ccc(OCCOCCOCCOCCOCCOCCOCCOCCOCCO)cc1 | 34.7% (active)
O=C(CN1C(=O)c2ccccc2S1(=O)=O)N1CCc2ccccc21 | 73.9% (active)
Ic1ccc2ncnc(NCCc3ccccc3)c2c1 | 32.8% (active)
N#Cc1cnn(-c2nc3ccccc3[nH]2)c1N | -4.74%
COc1cc2c(cc1/C=C1/NC(=O)N(Cc3ccccc3Cl)C1=O)OCO2 | -0.77%
CC1=C(C(=O)OCCOc2ccccc2)C(c2cccc(Cl)c2Cl)C2=C(CC(c3ccccc3)CC2=O)N1 (configuration not stated) | 5.89%
COc1ccc(CCNc2nc(-c3c(C)noc3C)nc3c2ncn3-c2ccsc2)cc1 | -2.43%
O=C(NCCOc1ccccc1)c1ccc2nc(NCCN3CCOCC3)sc2c1 | -44.4%
Cc1ccc(-c2ncn(-c3ccc(Nc4nccc(-c5cc(C#N)cc(N6CCCC(O)C6)c5)n4)cc3)n2)cn1 (configuration not stated) | -6.62%
Cc1ccc(NC(=O)c2ccc(C#N)cc2)c(C(=O)c2ccccc2)c1 | 4.87%
COc1ccc(NC(=O)CN2CCN(C)CC2)c(OC)c1 | -0.51%
O=S(=O)(c1ccc(Cl)c(C(F)(F)F)c1)N1CCNCC1 | 3.58%
COc1cc(C(=O)NCc2n[nH]c(=S)n2-c2ccccc2)cc(OC)c1OC | 3.36%
CC(C)(C)C(=O)Nc1ccc(C(=O)Nc2nccs2)cc1 | 53.9% (active)

Compound | inhibition
CCOc1ccc(Cc2c(Cl)nc(SC)nc2N(CC)CC)cc1 | 2.33%
Cc1cccc(NC(=O)/C=C/c2ccc(F)cc2)c1 | 34.1% (active)
COc1ccccc1-n1nnnc1S(=O)(=O)Cc1ccc(Cl)cc1 | 48.7% (active)
COc1cccc(CNC(=O)c2[nH]c3cc(-c4cn[nH]c4)ccc3c2CN(C)Cc2ccccc2)c1 | -12.2%
C=CCN1C(=S)NC2CC1(C)Oc1c(OC)cccc12 (configuration not stated) | 2.23%
Cc1cc(C)n2nc(SCC(=O)NCCCN3CCCC3=O)nc2n1 | 6.95%
O=C(NCCc1ccc(O)cc1)c1csc(Nc2ccc(N3CCOCC3)cc2)n1 | 39.4% (active)
CCNCC(=O)Nc1ccc(NC(C)=O)cc1 | 5.37%
COCC1CCN(C(=O)c2cc(COc3ccc4ncccc4c3)on2)C1 (configuration not stated) | 30.8%
CCOc1cc(C2CC(=O)NC(SCC(=O)OCc3ccccc3)=C2C#N)ccc1O (configuration not stated) | -6.79%
COc1ccc(C2CC(=O)C3=C(C2)Nc2ccccc2NC3c2cccc(Cl)c2)cc1 (configuration not stated) | 1.54%
O=C(Nc1nc(-c2ccc(F)cc2)cs1)c1cc([N+](=O)[O-])ccc1Cl | 42% (active)
COCCOC(=O)C1=C(C)NC2=C(C(=O)CC(c3ccccc3)C2)C1c1cc(OC)ccc1OC (configuration not stated) | 8.28%
O=C(CCl)Nc1c(C(=O)C2CC2)oc2ccccc12 | -1.47%
CCOc1cc(/C=C2/C(=N)N3N=C(CC)SC3=NC2=O)cc(Cl)c1OCCOc1ccccc1 | -11.5%
CCCOC(=O)c1ccc(NC(=O)c2cc(OC)c(OC)c(OC)c2)cc1 | -1.39%
Oc1ccc(-c2cnc3ccc(NC4CCOCC4)nn23)cc1 | -2.21%
COc1ccc(Nc2ncc(-c3cccc(NC(C)=O)c3)n3ccnc23)cc1 | -67.3%
O=C1c2cc(S(=O)(=O)N3CCCC3)ccc2-c2ccc(S(=O)(=O)N3CCCC3)cc21 | -1.36%
NC(=S)N/N=C/c1c(Sc2ccccn2)nc2ccccn2c1=O | -6.3%
O=C1CN(C(=O)CCl)c2ccccc2N1 | 14.1%
COc1ccccc1/C=N/NC(=O)c1cc(-c2ccc(C)o2)[nH]n1 | 4.17%

Compound | inhibition
COc1ccc(CCNc2nc(C)nc3sc(C)cc23)cc1OC | 41.7% (active)
CC1=C(C(=O)OCc2ccccc2)C(c2cccc(I)c2)C2=C(CC(C)(C)CC2=O)N1 (configuration not stated) | 6.12%
CCOc1ccc(/C=N/NC(=O)c2cc(C(C)(C)C)[nH]n2)c(O)c1 | 59.8% (active)
Cc1ccc(OCCSc2nc(N)cc(=O)[nH]2)cc1 | -7.78%
Cc1cc(-c2nc3cc(N)ccc3o2)ccc1Br | 1.99%
COCCNC(=O)/C(=C/c1cccc([N+](=O)[O-])c1)c1ccccc1 | -2.61%
O=C(NNc1nc(-c2cc3ccccc3oc2=O)cs1)c1ccccc1 | -15%
COc1ccc(C2=NOC(C(=O)NCCc3ccccc3)C2)cc1OC (configuration not stated) | -5.18%
Cn1c(-c2ccc(F)cc2Cl)c(C(=O)O)c2ccccc2c1=O | 5.25%
O=C(c1cc(Cl)ccc1Cl)N1CCN(c2ccc(F)cc2)CC1 | 10.3%
Cc1noc(C)c1-c1nc(NC2CC2)c2ncn(-c3ccsc3)c2n1 | 41.4% (active)
COc1ccccc1C(=O)Nc1nc(C)cs1 | 80.1% (active)
CN(CCC(=O)Nc1cccc(F)c1)Cc1ccccc1 | 2.01%
Cc1ccc(NC(=O)c2cc(S(=O)(=O)N3CCN(c4cccc(Cl)c4)CC3)ccc2F)cc1F | -4.95%
Fc1ccccc1CSc1nc(NCC2CCCO2)c2ccccc2n1 (configuration not stated) | 0%
CC(Cc1ccco1)NC(=O)Nc1ccc2c(c1)OCO2 (configuration not stated) | -9.4%
c1ccc(Oc2ccc(Nc3nc(Nc4ccccn4)nc4c3ncn4-c3ccsc3)cc2)cc1 | 2.53%
O=C(COc1ccc(Cl)cc1Cl)N1CCCc2ccccc21 | -11.7%
O=C(c1cc2ccccc2oc1=O)N(Cc1ccccc1)c1cccc([N+](=O)[O-])c1 | 0.25%
CCN(CC)C(=O)C1CCCN(c2nc(Nc3ccc(NC(C)=O)cc3)c3ncn(-c4ccsc4)c3n2)C1 (configuration not stated) | 24.3%
CCN(CC)C(=O)C1CCCN(c2ncnc3c2c(-c2ccccc2)cn3-c2cccc(Cl)c2)C1 (configuration not stated) | -12.8%
